Experimental data: PubChem BioAssay AID1851 (National Center for Advancing Translational Sciences (NCATS), 2009)
“And” between values parts separate entries of the source, which are not always exact repeats. Identical values can stand only once. Out of some 16,000 compounds screened, about 2,600 (16%) were called active. About 20% were inconclusive and are not listed. Calls follow the shape of the dose curve; as a rule, active = well fitted curve in the direction sought with a large enough effect; inconclusive = small, poorly fitted or top-dose-only effect, or effect the other way; inactive = no such curve, though single readings can be large or run the other way. These entries were drawn from the full list.

Target: Cytochrome P450 2D6 (Homo sapiens) (UniProt P10635)
Sequence (P10635 whole entry, looked up): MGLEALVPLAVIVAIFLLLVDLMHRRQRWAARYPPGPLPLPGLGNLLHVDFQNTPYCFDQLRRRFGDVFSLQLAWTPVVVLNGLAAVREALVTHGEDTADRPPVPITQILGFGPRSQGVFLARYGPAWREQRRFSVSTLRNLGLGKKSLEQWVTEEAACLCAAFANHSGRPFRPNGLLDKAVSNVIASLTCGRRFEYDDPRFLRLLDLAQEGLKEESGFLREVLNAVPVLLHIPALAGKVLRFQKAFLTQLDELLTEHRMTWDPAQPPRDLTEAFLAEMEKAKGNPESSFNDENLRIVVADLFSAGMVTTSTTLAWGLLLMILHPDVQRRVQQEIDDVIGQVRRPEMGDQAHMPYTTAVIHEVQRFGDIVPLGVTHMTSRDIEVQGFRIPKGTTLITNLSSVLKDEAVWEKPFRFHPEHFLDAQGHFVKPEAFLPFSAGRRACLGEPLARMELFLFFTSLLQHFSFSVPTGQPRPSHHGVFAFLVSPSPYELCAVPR
Assay: Cytochrome panel assay with activity outcomes
Details: recombinant CYP, pro-luciferin dealkylation, luminescence, p450-cyp2d6; series mostly up to 57.1 µM
% is scaled to controls: 0 for no effect and ±100 for the full control effect.

AC50, active:
O=C(N/N=C/c1ccc([N+](=O)[O-])o1)c1cc(-c2ccncc2)nc2ccccc12 14.1 µM, COc1ccc(C(=O)/C=C2/c3ccccc3CC(C)(C)N2C)cc1 0.282 µM, Clc1ccccc1-c1nc(NCc2cccnc2)c2ccccc2n1 20 µM, Clc1cccc(Cl)c1NC1=NCCN1 10 µM, CCCCCn1c(SCc2ccncc2)nc2cc(C(=O)NCc3ccco3)ccc2c1=O 0.794 µM, Nc1ncc(-c2ccccc2)n1CC1CCCO1 (stereo not drawn) 3.55 µM, COc1ccccc1OCCCOc1ccc([N+](=O)[O-])cc1Cl 11.2 µM, O=C(Nc1ccc(Cl)c(C(F)(F)F)c1)C1CCCN(S(=O)(=O)c2cnc[nH]2)C1 (stereo not drawn) 3.98 µM, CN1CCN(c2nc(-c3ccoc3)nc3ccccc23)CC1 15.8 µM, COc1ccccc1CNc1ncnc2ccc(-c3ccoc3)cc12 3.16 µM, CC(C)CC(C(=O)OCC(=O)Nc1ncc(Cl)cc1Cl)N1C(=O)c2ccccc2C1=O (stereo not drawn) 25.1 µM, O=C(CN(c1ccccc1)S(=O)(=O)c1ccccc1[N+](=O)[O-])NN=C1CCCCCCC1 4.47 µM, Cc1ccc(SCC(=O)Nc2cccc(NC(=O)c3ccco3)c2)cc1 20 µM, COc1cccc([C@@H]2Oc3ccc(Br)cc3C(=O)[C@H]2O)c1 3.16 µM, Clc1ccc(COn2c(-c3ccccc3)nc3ccccc32)cc1 15.8 µM, c1ccc(SCCc2ccncc2)cc1 2.82 µM and 1.26 µM, c1nc(NCCN2CCOCC2)c2cc(-c3ccc4c(c3)OCO4)ccc2n1 7.94 µM, CC(C)c1ccc(Cn2ccc3c4c(N)nc(NC5CC5)nc4ccc32)cc1 1 µM, O=C(OCC(=O)c1ccc([N+](=O)[O-])cc1)/C(=C\c1ccc(Cl)cc1)NC(=O)c1ccccc1 14.1 µM, Cc1ccc(C)c(NC(=O)C2(C)CC3c4ccccc4C2c2ccccc23)c1 (stereo not drawn) 0.2 µM

AC50, inactive:
COc1ccc(-c2[nH]c(-c3ccc(C(=O)O)cc3)nc2-c2ccccc2)cc1, COc1ncc2nc(-c3cccs3)c(=O)n(CCc3ccccc3)c2n1, COc1ccc2c(c1)C(=O)N(CCc1ccc(S(=O)(=O)NC(=O)NC3CCCCC3)cc1)C(=O)C2(C)C, COc1ccc(NC(=O)N2CCCC3(CCNCC3)C2)cc1, COCCn1c(=O)cnc2cnc(Oc3cccc(Cl)c3)nc21, O=C(N/N=C/c1ccco1)/C(=C/c1cccc([N+](=O)[O-])c1)NC(=O)c1ccccc1, CSc1nc(-c2ccc(C)cc2)[nH]c1S(=O)(=O)c1ccccc1, COc1ccc(NC(=O)C2c3cc(OC)c(OC)cc3C(=O)N(C)C2c2cccnc2)cc1OC (stereo not drawn), Nc1ccc(O)c(C(=O)O)c1, CCc1ccc(OCC(=O)NNC(=O)CSc2ncnc3sc(C)c(C)c23)cc1, Cn1c(=O)c(-c2ccc(F)cc2)nc2cncnc21, NC(N)=NC(N)=Nc1ccccc1, COc1ccccc1NC(=O)c1sc2ncn(Cc3ccccc3C)c(=O)c2c1C, O=S(=O)(/N=C(/Nc1ccccn1)c1ccccc1)c1ccc(Cl)cc1, CCOC(=O)c1oc2ccccc2c1NC(=O)c1ccc(S(=O)(=O)N(C)C)cc1, CCN1C(=O)C(O)(CC(=O)/C=C/C=C/c2ccccc2)c2ccccc21 (stereo not drawn), CCOCCCN1C(=O)CN(C2CCCCCC2)C(=O)C1c1ccc(OC)cc1 (stereo not drawn), COC(=O)c1cc(Br)c(=O)n(CCc2ccc(O)cc2)c1, COC(=O)[C@@]1(Cc2ccc(OC)cc2)[C@H]2c3cc(C(=O)N4CCCC4)n(CCc4c[nH]c5ccc(O)cc45)c3C[C@H]2CN1C(=O)c1ccccc1, O=c1[nH]c(=O)n(Cc2ccco2)c2c1C(C(F)(F)F)(C(F)(F)F)N=C(CCC1CCCCC1)N2, COC(=O)C1=C(CSc2nncn2C)NC(=O)NC1c1ccc(F)cc1 (stereo not drawn), COc1ccc(CN2CCN(C(=O)CC(C)C)CC2)c(OC)c1OC, COCCN(CCOC)S(=O)(=O)c1ccc(C(=O)Nc2nc(C)c(C(C)=O)s2)cc1, COc1ccc(NC(=O)N2CCC3(CC2)CCN(C(=O)c2cccc(F)c2)CC3)cc1, COc1ccc(Nc2nnc(-c3ccc(N4CCOCC4)c([N+](=O)[O-])c3)c3ccccc23)cc1, CCC1=NN(C(=O)CCc2ccccc2)C(O)(C(F)(F)F)C1 (stereo not drawn), O=C(c1ccc(Cl)cc1)N1CCCC(c2ccccc2)=N1, Cc1nc(C(=O)Nc2ccc(Cl)cc2Cl)nn1-c1cc(OC(C)C)c(Cl)cc1Cl, COc1cccc(/C(O)=C2/C(=O)C(=O)N(c3cc(C)on3)C2c2cccs2)c1 (stereo not drawn), CCOC(=O)C1CCCN(C(=O)/C=C/c2cccc([N+](=O)[O-])c2)C1 (stereo not drawn), O=C(COc1ccc(Br)cc1)Nc1ccc([N+](=O)[O-])cn1, COc1cccc(/C=N/NC(=O)CSc2nnc(C)n2-c2ccccc2)c1O, CC(C)Cc1ccc([C@H](C)C(=O)O)cc1, O=C(O)COc1ccc(OCCNC[C@@H](O)COc2ccccc2)cc1, CCOC(=O)Nc1ccc2c(c1)N(C(=O)CCN1CCN(C)CC1)c1ccccc1S2, CN(C)C(=N)N=C(N)N, Cc1ccc(-c2cccc(OC(=O)c3ccccc3F)c2)cc1, CN(C)C(=O)c1ccc(-c2ccc3ncnc(N4CCC(C(=O)O)CC4)c3c2)cc1, O=C(O)COc1ccc(-c2nccc(-c3cccs3)n2)cc1, COC(=O)Nc1nc2ccc(SC(C)C)cc2[nH]1, Cc1cccc(C(=O)N2CCN(c3ccc([N+](=O)[O-])c(NCc4ccco4)c3)CC2)c1, CCNC(=O)COC(=O)c1cc(-c2ccc(OC)cc2)nc2ccccc12, NC(=O)CNC(=O)[C@@H]1CC2(CC(c3ccc(Cl)cc3)=NO2)CN1C(=O)c1ccccc1 (stereo partly drawn), Cc1c(Cl)cccc1NC(=O)CC1NCCNC1=O (stereo not drawn), CCOC(=O)C1CCCN(c2ncnc3c2cnn3-c2cccc(C)c2)C1 (stereo not drawn), CC(=O)N[C@@H](Cc1c[nH]c2ccccc12)C(=O)OCc1cc(C(F)(F)F)cc(C(F)(F)F)c1, COc1ccc(-n2c(-c3ccccc3)nc(=S)c3c2CCCC3)cc1, COc1cccc(-c2nccc(NC3CCNCC3)n2)c1, CC(Oc1ccc(Cl)cc1)C(=O)/C=C/N(C)C (stereo not drawn), COc1ccc(-c2nc3cnc(N(C)C)nc3n(Cc3cccs3)c2=O)cc1, Cc1cc(Oc2ccccc2)nc(NCc2ccccc2)n1, Cc1ccc(CSc2nnc(-c3ccncc3)n2CC2CCCO2)cc1 (stereo not drawn), C=CCn1c(SCC(=O)N2CC(=O)Nc3ccccc32)nc2scc(-c3ccccc3)c2c1=O, Cc1nc2cnc(Nc3ccccc3)nc2n(CCc2ccccc2)c1=O, CCOC(=O)c1sc(N(Cc2ccccc2)C(=O)CN2C(=O)CN(C)C2=O)nc1C, COc1ccc(CO/N=C/c2c(C)[nH]c(=O)[nH]c2=O)cc1, O=c1c(-c2cc(F)cc(F)c2)nc2cnc(N3CCOCC3)nc2n1-c1ccccc1, Cn1c(=O)c(-c2ccc(F)cc2)nc2cnc(Oc3ccccc3)nc21, Nc1nc(-c2cccs2)cs1, COc1ccc(CN2C(=O)c3ccccc3C(/C=N\OCc3ccc(F)cc3)C2=O)cc1 (stereo not drawn), COCC(=O)N1CCC2(CCCN(C(=O)Nc3ccc(OC)cc3)C2)CC1, Cc1ccc2c(c1)-c1c(cnn1CC(=O)O)CO2, Cc1ccc(S(=O)(=O)N2CCN(S(C)(=O)=O)C2)cc1, COc1ccc(-n2c(=O)c(C)nc3cncnc32)cc1, Cc1sc(N/N=C/C=C/c2ccccc2)nc1-c1ccccc1, O=C(CSc1nc(-c2ccccc2)nc2ccccc12)Nc1nccs1, COc1[nH]c2ccc(F)cc2c1C(=O)OCC1CCN(CCNS(C)(=O)=O)CC1

activity, negative = inhibition, inactive:
CN(C)[C@H]1C(=O)C(C(=O)NCN2CCCC2)=C(O)[C@]2(O)C(=O)C3=C(O)c4c(O)cccc4[C@](C)(O)[C@H]3C[C@H]12 -10.6% [at 11.4 µM], O=C(O)CSCCc1ccccc1 -0.751% [at 11.4 µM], COC(=O)CC[C@@H](C)[C@H]1CC[C@H]2[C@H]3CC[C@H]4C[C@@H]5CC[C@@]4(C)C3(O5)[C@@H](Br)[C@@H](Br)[C@@]12C -11.7% [at 11.4 µM], NC(N)=NC(N)=Nc1ccccc1 (tested in a mixture with another compound) -8.99% [at 11.4 µM], CO/N=C\c1ccc(C(=O)N2[C@H](c3ccc(C)cc3)[C@@H](C)CC[C@H]2C(=O)OC)cc1 16% [at 11.4 µM], COc1ccc(C(=O)[C@H](Br)[C@H](Br)C(=O)O)cc1 -14.6% [at 11.4 µM], NS(=O)(=O)c1ccc(NCc2cnc3ccccc3n2)cc1 16.5% [at 11.4 µM], NC1=C2NC=N[C@@H]2N(C/C=C\c2ccccc2)C=N1 -12.6% [at 11.4 µM], C/C(=N\NC(=O)c1ccncc1)c1ccc2ccccc2c1O -2.13% [at 11.4 µM], O=C(CSc1nc2ccccc2s1)c1sc2sc3ccccc3[n+]2c1O -14.5% [at 11.4 µM], COc1ccc(O[C@H]2C=C[C@@H](c3ccccc3)O[C@@H]2CON=C(C)C)cc1 -3.07% [at 11.4 µM], Cc1ccc(S(=O)(=O)N[C@H]2COC(=O)[C@@H](C)COC(=O)[C@H](C)NC(=O)C/C=C\[C@H]2C)cc1 -1.17% [at 11.4 µM], Cc1ccnc(NS(=O)(=O)c2ccc(N=[N+]=[N-])cc2)n1 10.7% [at 11.4 µM], Cn1c(=O)c2[nH]c(CCCc3ccc([N+](=O)[O-])cc3)nc2n(C)c1=O -15.3% [at 11.4 µM], C#CCSc1n[nH]c(-c2ccco2)n1 -1.01% [at 11.4 µM], NC(=O)c1nnn(Cc2cc(Cl)c(C(=O)c3ccc(Cl)cc3)c(Cl)c2)c1N -20.8% [at 11.4 µM]
